Laboratory results: PubChem BioAssay (Tox21)
Records with an inconclusive call do not appear. Where a call stands in place of a potency, no number is given. A number with no mark means an inactive call. Calls of active or inactive are those of the source. The call rests on the fitted dose curve; in most records, active means well fitted cell-killing curve with a large enough effect in the repeat runs; inconclusive means weak or mixed curves, or effect the other way; inactive means flat fitted curve, though single readings scatter.

Assay: qHTS assay to identify small molecule agonists of the sonic hedgehog signaling (Shh) pathway - cell viability counter screen (AID 1259366); further: nearly all actives have a fitted effect of over 50% in size
Details: NIH/3T3 Gli1-Luc viability, CellTiter-Fluor, 24 h; series mostly up to 92.4 µM
Source text: National Center for Advancing Translational Sciences [NCATS]
NIH Chemical Genomics Center [NCGC]
U.S. Environmental Protection Agency [EPA]
National Institutes of Environmental Health Sciences [NIEHS]
National Toxicology Program [NTP]
U.S. Food and Drug Administration [FDA]
The sonic hedgehog (Shh) pathway is essential for normal embryonic development. Dysregulation of the Shh pathway can cause severe developmental defects in organs. Therefore chemicals that interfere with the pathway are potential developmental toxicants. A cell line designated 3T3Gli1-Luc (DMB/OARSA/CFSAN/FDA, Laurel, MD), a NIH/3T3 derived clone containing stably integrated Gli1-Luc reporter is used to detect chemical interference of the Shh pathway, by changes in the expression of the firefly Luc gene under the control of the Gli1 transcriptional response element. This cell line was used to screen Tox21 libraries for identifying and prioritizing the potential developmental toxicants that interfere Shh pathway. The cytotoxicity of the compounds was tested in parallel by measuring the cell viability using CellTiter-Fluor assay system (Promega, Madison, WI) in the same wells.
Tox21 Assay Protocol Summary:
3T3 Gli1-Luc cells were dispensed at 2,000 per well in 5uL of culture medium into white solid bottom 1536-well plates (Greiner Bio-One, Monroe, NC) using a Multidrop Combi (Thermo Scientific, Waltham, MA) dispenser. The assay plates were incubated at 37 C and 5% CO2 for 4hr, and then 23nL of compounds dissolved in DMSO and positive control were transferred using a Pintool station (Wako, San Diego, CA). The assay plates were incubated at 37C and 5% CO2 for 24hr. For viability read, after 23hr of compound treatment, 1uL of CellTiter-Fluor reagent (Promega Corporation, Madison, WI) was added to each well of the assay plates using Flying Reagent Dispenser (FRD, Aurora Discovery, San Diego, CA) and incubated the assay plates at 37C for 1hr. The fluorescence signal was quantified using a ViewLux plate reader (Perkin Elmer, Shelton, CT).
Potency means the concentration at half of the fitted maximal effect.

| SMILES | Potency | viability change, negative = cytotoxic |
| --- | --- | --- |
| CC(C)CCOC(=O)CC(C)C | inactive |  |
| O=c1[nH]c2ccccc2c(=O)n1CCCl | inactive |  |
| OCc1ccccn1 | inactive |  |
| CC(C)c1ccc2oc3nc(N)c(C(=O)O)cc3c(=O)c2c1 | inactive |  |
| Cc1nc(-c2ccc(OCC(C)C)c(C#N)c2)sc1C(=O)O | inactive |  |
| O=[N+]([O-])c1ccc(Oc2ccc([N+](=O)[O-])cc2)cc1 | inactive |  |
| CCn1cc(C(=O)O)c(=O)c2cc(F)c(N3CCN(C)CC3)cc21 |  | 6.14% [at 19 µM] |
| CN(C)CCOC(c1ccc(Cl)cc1)c1ccccn1 (stereo not given) | inactive |  |
| Nc1ccc2cc(S(=O)(=O)O)ccc2c1 | inactive |  |
| CC(=O)O[C@H](CC(=O)[O-])C[N+](C)(C)C | inactive |  |
| CC(O)CN(CCCN(C)C)CCCN(C)C (stereo not given) | inactive |  |
| CC(C)(C)C(=O)/C=C/c1ccc(Cl)cc1 | inactive |  |
| C[C@H](O)C(=O)Nc1c(I)c(C(=O)NC(CO)CO)c(I)c(C(=O)NC(CO)CO)c1I | inactive |  |
| CC(C)(O)c1ccccc1 | inactive |  |
| OC1OC[C@@H](O)[C@H](O)[C@H]1O (stereo not given in full) | inactive |  |
| C=CC(=O)N1CCOCC1 | inactive |  |
| CCC(=O)c1cccc(Cl)c1 | inactive |  |
| C=C(C)C(=O)NCCCN(C)C | inactive |  |
| COC(=O)C1=C(C)NC(C)=C(C(=O)OCC(C)=O)C1c1ccccc1[N+](=O)[O-] (stereo not given) | 26.6 µM (active) |  |
| CCCCN(CCO)CCO | inactive |  |

| SMILES | Potency | viability change, negative = cytotoxic |
| --- | --- | --- |
| C=CCSCC1Nc2cc(Cl)c(S(N)(=O)=O)cc2S(=O)(=O)N1 (stereo not given) | inactive |  |
| Fc1ccccc1-c1ccccc1 | inactive |  |
| CC(C)[N+](C)(C)CC(O)COc1cccc2ccccc12 (stereo not given) | inactive |  |
| CCCC=O | inactive |  |
| CC(C)c1cccc(O)c1 | inactive |  |
| CCCCCCCCCCCCI | inactive |  |
| CCC(=O)/C=C/c1ccc(OC)cc1 | inactive |  |
| CC1(C)OC(=O)Nc2ccc(Br)cc21 | inactive |  |
| CCC(C(=O)NC(N)=O)c1ccccc1 (stereo not given) | inactive |  |
| NCCNC(=O)c1ccc(Cl)cn1 | inactive |  |
| Cc1c(F)cc2c(=O)c(C(=O)O)cn3c2c1CCC3C (stereo not given) | inactive |  |
| C=C(C)[C@@H]1CCC2=CC(=O)C[C@@H](C)[C@]2(C)C1 | inactive |  |
| CCCCc1ccc2cccc(S(=O)(=O)O)c2c1 | inactive |  |
| O=C(O)c1ccc[n+]([O-])c1 | inactive |  |
| COc1ccc2cc(C=O)ccc2c1 | inactive |  |
| CNC(=O)c1c(I)c(NC(=O)CCCCC(=O)Nc2c(I)c(C(=O)O)c(I)c(C(=O)NC)c2I)c(I)c(C(=O)O)c1I | inactive |  |
| O=C(CCOCCOCCOCCOCCC(=O)Nc1c(I)cc(I)c(C(=O)O)c1I)Nc1c(I)cc(I)c(C(=O)O)c1I | inactive |  |
| CC(C)CCCC(C)CCCC(C)CCCCC(C)CCCC(C)CCCC(C)C (stereo not given) | inactive |  |
| CN(C)N=Nc1ccccc1 | inactive |  |
| C(=C(c1ccccc1)c1ccccc1)c1ccccc1 | inactive |  |
